PubChem BioAssay AID1159580 (chemical genetic matrix, 2015)
Several values for one entry are separate records, joined by “and”; a condition that tells them apart may be missing. Identical values can stand only once. In all, about 5,500 compounds went through this assay and about 2,000 (36%) were called active. Another 18% or so got no clear call; they are omitted. Cut-off read from the data, not from the text of the source: active = normalized growth mostly below about 0.91 (no sharp cut-off); inconclusive = no clear call, values can overlap the other calls; inactive = mostly above about 0.92. The list shows a part of the results.

Assay: chemical genetic growth profiling, strain panel (AID 1159580);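 note: tested at 20 µM; growth read once vehicle control cultures reached saturation at 30 °C; 1 = growth at the plate median or of vehicle wells; lower values mean less growth of the strain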
Conditions: S. cerevisiae deletion strains, growth OD

Measured: normalized growth

CCN(CC)CCOC(=O)c1ccc(N)cc1
inactive: locus YAL013W, strain DEP1, stronger effect = lower value 0.955 | locus YAL021C, strain ccr4, stronger effect = lower value 0.964 | locus YAL026C, strain drs2, stronger effect = lower value 0.989 | locus YAL030W, strain snc1, stronger effect = lower value 0.986 | locus YAL040C, strain CLN3, stronger effect = lower value 1.04 | locus YBL061C, strain skt5, stronger effect = lower value 0.999 | locus YBR009C, strain hhf1, stronger effect = lower value 0.95 | locus YBR021W, strain FUR4, stronger effect = lower value 1.01 | locus YBR023C, strain chs3, stronger effect = lower value 0.976 | locus YBR171W, strain sec66, stronger effect = lower value 0.988 | locus YBR229C, strain ROT2, stronger effect = lower value 1.01 | locus YBR231C, strain swc5, stronger effect = lower value 1.01 | locus YBR279W, strain paf1, stronger effect = lower value 0.979 | locus YCL011C, strain gbp2, stronger effect = lower value 0.955 | locus YCL016C, strain dcc1, stronger effect = lower value 0.963 | locus YCL029C, strain bik1, stronger effect = lower value 0.989 | locus YCL061C, strain MRC1 (second series), stronger effect = lower value 0.977 | locus YCL061C, strain MRC1, stronger effect = lower value 0.975 | locus YCL069W, strain vba3, stronger effect = lower value 0.972 | locus YCR088W, strain abp1, stronger effect = lower value 0.978 | locus YDL005C, strain med2, stronger effect = lower value 0.99 | locus YDL035C, strain GPR1, stronger effect = lower value 1.01 | locus YDL040C, strain nat1, stronger effect = lower value 1 | locus YDL074C, strain BRE1, stronger effect = lower value 1.03 | locus YDL101C, strain DUN1, stronger effect = lower value 1.01 | locus YDL134C, strain PPH21, stronger effect = lower value 1.01 | locus YDL185W, strain tfp1, stronger effect = lower value 0.995 | locus YDL192W, strain arf1, stronger effect = lower value 0.986 | locus YDR001C, strain nth1, stronger effect = lower value 0.973 | locus YDR069C, strain doa4, stronger effect = lower value 0.998 | locus YDR101C, strain arx1, stronger effect = lower value 1 | locus YDR137W, strain rgp1, stronger effect = lower value 0.98 | locus YDR150W, strain NUM1, stronger effect = lower value 0.999 | locus YDR159W, strain sac3, stronger effect = lower value 0.928 | locus YDR162C, strain NBP2, stronger effect = lower value 1.01 | locus YDR195W, strain ref2 0.999 | locus YDR297W, strain sur2, stronger effect = lower value 0.986 | locus YDR318W, strain mcm21, stronger effect = lower value 0.977 | locus YDR334W, strain swr1, stronger effect = lower value 0.982 | locus YDR335W, strain msn5, stronger effect = lower value 0.981 | locus YDR363W, strain ESC2, stronger effect = lower value 1.01 | locus YDR388W, stronger effect = lower value 0.997 | locus YDR392W, strain spt3, stronger effect = lower value 0.928 | locus YDR502C, strain sam2, stronger effect = lower value 0.997 | locus YEL003W, strain gim4, stronger effect = lower value 0.98 | locus YEL037C, strain rad23, stronger effect = lower value 0.989 | locus YEL061C, strain CIN8 (second series), stronger effect = lower value 0.978 | locus YEL061C, strain CIN8, stronger effect = lower value 1.01 | locus YER002W, strain NOP16, stronger effect = lower value 0.984 | locus YER015W, strain faa2, stronger effect = lower value 1 | locus YER016W, strain bim1, stronger effect = lower value 0.979 | locus YER110C, stronger effect = lower value 0.999 | locus YER111C, strain swi4, stronger effect = lower value 0.977 | locus YER155C, strain BEM2 (second series), stronger effect = lower value 1.06 | locus YER155C, strain BEM2, stronger effect = lower value 1 | locus YER167W, strain BCK2, stronger effect = lower value 1 | locus YFR010W, strain ubp6, stronger effect = lower value 0.988 | locus YGL078C, strain dbp3, stronger effect = lower value 0.997 | locus YGL086W, strain mad1, stronger effect = lower value 0.994 | locus YGL167C, strain pmr1, stronger effect = lower value 0.997 | locus YGL173C, strain kem1, stronger effect = lower value 0.994 | locus YGL227W, strain vid30, stronger effect = lower value 0.984 | locus YGL240W, strain doc1, stronger effect = lower value 1.01 | locus YGL248W, strain PDE1, stronger effect = lower value 1.01 | locus YGL253W, strain hxk2, stronger effect = lower value 0.963 | locus YGR078C, strain PAC10, stronger effect = lower value 1.01 and 0.99 | locus YGR135W, strain pre9, stronger effect = lower value 0.997 | locus YGR229C, strain SMI1, stronger effect = lower value 0.964 | locus YGR252W, strain gcn5, stronger effect = lower value 0.998 | locus YHR013C, strain ard1, stronger effect = lower value 0.969 | locus YHR027C, strain rpn1, stronger effect = lower value 0.97 | locus YHR030C, strain SLT2, stronger effect = lower value 1 and 1.05 | locus YHR079C, strain IRE1 (second series), stronger effect = lower value 0.981 | locus YHR079C, strain IRE1, stronger effect = lower value 1.04 | locus YHR094C, strain hxt1, stronger effect = lower value 0.983 | locus YHR129C, strain ARP1, stronger effect = lower value 1.01 | locus YHR142W, strain chs7, stronger effect = lower value 0.972 | locus YHR200W, strain rpn10, stronger effect = lower value 0.997 | locus YIL066C, strain RNR3, stronger effect = lower value 1.01 | locus YIL073C, strain SPO22, stronger effect = lower value 0.969 | locus YIL125W, strain kgd1, stronger effect = lower value 0.995 | locus YIR030C, strain dcg1, stronger effect = lower value 0.993 | locus YJL092W, strain hpr5, stronger effect = lower value 0.992 | locus YJL095W, strain BCK1 (second series), stronger effect = lower value 0.993 | locus YJL095W, strain BCK1, stronger effect = lower value 1.03 | locus YJL115W, strain asf1, stronger effect = lower value 0.98 | locus YJL129C, strain trk1, stronger effect = lower value 0.989 | locus YJL134W, strain LCB3, stronger effect = lower value 0.999 | locus YJL154C, strain vps35, stronger effect = lower value 0.987 | locus YJL164C, strain tpk1, stronger effect = lower value 0.961 | locus YJL166W, strain qcr8, stronger effect = lower value 1.02 | locus YJL168C, strain set2, stronger effect = lower value 0.993 | locus YJL187C, strain SWE1 (second series), stronger effect = lower value 1.01 | locus YJR043C, strain POL32, stronger effect = lower value 1.01 | locus YJR066W, strain TOR1, stronger effect = lower value 0.999
